From PubChem BioAssay AID1159580 (chemical genetic matrix, 2015)
Where “and” joins values, the source holds several entries; their conditions need not be identical. Identical values can stand only once. In all, about 5,500 compounds went through this assay and about 2,000 (36%) were called active. Not shown: some 18% with an inconclusive outcome. Cut-off read from the data, not from the text of the source: active = normalized growth mostly below about 0.91 (no sharp cut-off); inconclusive = no clear call, values can overlap the other calls; inactive = mostly above about 0.92. This is one part of the list.

Assay: chemical genetic growth profiling, strain panel (AID 1159580);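 note: tested at 20 µM; growth read once vehicle control cultures reached saturation at 30 °C; 1 = growth at the plate median or of vehicle wells; lower values mean less growth of the strain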
Settings: S. cerevisiae deletion strains, growth OD

Measured: normalized growth

CC(=O)Oc1cc(C)c2c(c1C(OC(C)=O)OC(C)=O)Oc1c(c(C)c(OC(C)=O)c3c1C(OC(C)=O)OC3=O)OC2=O (stereo not given)
active: locus YLR113W, strain HOG1, active compounds read low 0.832
inactive: locus YAL013W, strain DEP1, active compounds read low 0.98 | locus YBR021W, strain FUR4, active compounds read low 1.01 | locus YBR229C, strain ROT2, active compounds read low 0.989 | locus YCL029C, strain bik1, active compounds read low 0.98 | locus YDL035C, strain GPR1, active compounds read low 1.03 | locus YDL074C, strain BRE1, active compounds read low 0.998 | locus YDL101C, strain DUN1, active compounds read low 0.983 | locus YDL134C, strain PPH21, active compounds read low 0.983 | locus YDL185W, strain tfp1, active compounds read low 0.965 | locus YDL192W, strain arf1, active compounds read low 1.01 | locus YDR101C, strain arx1, active compounds read low 1.03 | locus YDR162C, strain NBP2, active compounds read low 0.998 | locus YDR318W, strain mcm21, active compounds read low 0.98 | locus YDR388W, active compounds read low 0.982 | locus YDR502C, strain sam2, active compounds read low 0.968 | locus YEL061C, strain CIN8, active compounds read low 0.985 | locus YER110C, active compounds read low 0.97 | locus YER155C, strain BEM2, active compounds read low 1.01 | locus YER167W, strain BCK2, active compounds read low 0.995 | locus YGL078C, strain dbp3, active compounds read low 0.973 | locus YGL086W, strain mad1, active compounds read low 0.995 | locus YGL248W, strain PDE1, active compounds read low 0.967 | locus YGR135W, strain pre9, active compounds read low 0.952 | locus YGR252W, strain gcn5, active compounds read low 1.06 | locus YHR030C, strain SLT2, active compounds read low 0.952 | locus YHR079C, strain IRE1 (second series), active compounds read low 0.983 | locus YHR079C, strain IRE1, active compounds read low 0.93 | locus YHR094C, strain hxt1, active compounds read low 0.978 | locus YHR129C, strain ARP1, active compounds read low 0.983 | locus YHR200W, strain rpn10, active compounds read low 0.988 | locus YIL066C, strain RNR3, active compounds read low 0.983 | locus YIL073C, strain SPO22, active compounds read low 1.02 | locus YIL125W, strain kgd1, active compounds read low 0.978 | locus YIR030C, strain dcg1, active compounds read low 0.964 | locus YJL095W, strain BCK1, active compounds read low 0.988 and 0.963 | locus YJL134W, strain LCB3, active compounds read low 0.985 | locus YJL168C, strain set2, active compounds read low 0.991 | locus YJL187C, strain SWE1 (second series), active compounds read low 0.961 | locus YJR066W, strain TOR1, active compounds read low 0.889 | locus YKL009W, strain mrt4, active compounds read low 1 | locus YKL068W, active compounds read low 0.969 | locus YKL085W, strain MDH1 (second series), active compounds read low 0.97 | locus YKL085W, strain MDH1, active compounds read low 0.97 | locus YKR001C, strain vps1, active compounds read low 1 | locus YLR039C, strain RIC1, active compounds read low 0.943 | locus YLR058C, strain SHM2, active compounds read low 0.993 | locus YLR102C, strain apc9, active compounds read low 0.974 | locus YLR268W, strain sec22, active compounds read low 1.01 | locus YLR342W, strain FKS1 (second series), active compounds read low 1.06 | locus YLR371W, strain rom2, active compounds read low 0.998 | locus YLR418C, strain cdc73, active compounds read low 0.989 | locus YML016C, strain PPZ1, active compounds read low 0.971 | locus YML032C, strain rad52, active compounds read low 0.997 | locus YML124C, strain tub3, active compounds read low 0.968 | locus YMR078C, strain ctf18, active compounds read low 0.978 | locus YMR223W, strain ubp8, active compounds read low 0.989 | locus YMR263W, strain SAP30, active compounds read low 0.982 | locus YMR307W, strain GAS1, active compounds read low 1.02 | locus YNL067W, strain RPL9B, active compounds read low 0.983 | locus YNL128W, strain TEP1, active compounds read low 0.99 | locus YNL183C, strain NPR1, active compounds read low 0.911 | locus YNL233W, strain BNI4, active compounds read low 0.973 | locus YNL250W, strain rad50, active compounds read low 0.921 | locus YNL271C, strain bni1, active compounds read low 0.968 | locus YNL298W, strain CLA4, active compounds read low 0.967 | locus YNL307C, strain MCK1, active compounds read low 0.974 | locus YNR052C, strain pop2, active compounds read low 0.961 | locus YOL012C, strain htz1 0.831 | locus YOL147C, strain pex11, active compounds read low 0.99 | locus YOR061W, strain CKA2, active compounds read low 0.982 | locus YOR069W, strain VPS5, active compounds read low 0.974 | locus YOR136W, strain idh2, active compounds read low 1 | locus YOR144C, strain elg1, active compounds read low 0.978 | locus YOR184W, strain ser1, active compounds read low 1.05 | locus YOR231W, strain MKK1, active compounds read low 0.942 | locus YOR316C, strain cot1, active compounds read low 0.978 | locus YPL055C, strain LGE1, active compounds read low 1.05 | locus YPL241C, strain CIN2, active compounds read low 0.989 | locus YPL256C, strain CLN2, active compounds read low 0.892 | locus YPR119W, strain clb2, active compounds read low 0.981 | locus YPR141C, strain kar3, active compounds read low 0.956 | locus YPR163C, strain tif3, active compounds read low 0.974 | locus YPR167C, strain met16, active compounds read low 0.979 | strain wtn01, active compounds read low 1.04
